From PubChem BioAssay AID463190 (Sanford-Burnham Center for Chemical Genomics, 2010)
In all, about 330,000 compounds went through this assay and about 7,300 (2.2%) were called active. Shown is part of a subset that was picked to be rich in actives. A number with no mark means an inactive call.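 The calls were made as follows: active = inhibition of at least 40%; inactive = the rest.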

assay: growth inhibition of tim10-1 ts yeast – luminescence, uHTS, primary screen (AID 463190);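 also: mutant grown at 25 °C; 0% = DMSO wells with yeast and 100% = wells holding no yeast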; conditions: S. cerevisiae tim10-1 ts strain growth, BacTiter-Glo, 24 h; at 20 µM; stronger effect = higher value

Row | Compound | inhibition
1 | COc1ccccc1N(CCOc1ccccc1)S(=O)(=O)c1ccccc1 | 7.59%
2 | Cc1ccc(OC(=O)c2c(C)nn(-c3ccccc3)c2C)cc1 | 25.6%
3 | CC(C)(C)c1cc(CN2CCN(CCC#N)CC2)cc(C(C)(C)C)c1O | -1.87%
4 | Cc1cccc(-n2ncc(Cl)c(Cl)c2=O)c1 | -25.8%
5 | O=C(Nc1nnc(-c2ccccc2)o1)c1cc(-c2cccs2)nc2ccccc12 | 48.6% (active)
6 | Cc1oc2cc([N+](=O)[O-])c(O)c([N+](=O)[O-])c2c1C(=O)c1ccc(Br)cc1 | 25%
7 | CCOC(=O)C1CCN(C(=O)COc2cccc3ccccc23)CC1 | 6.37%
8 | O=C(Nc1ccncc1)c1ccc(Cl)c([N+](=O)[O-])c1 | -50.2%
9 | CCCCn1c(N)c(N(CCC(C)C)C(=O)COC(=O)c2ccc(CC)cc2)c(=O)[nH]c1=O | 9.31%
10 | CCN(CC)CCN(C(=O)c1cccc([N+](=O)[O-])c1)c1nc2ccc(OC)cc2s1 | 12.5%
11 | COC(=O)c1cc(S(=O)(=O)NCC2CCN(Cc3ccc(Cl)cc3)CC2)cn1C | -24.4%
12 | COc1ccc(CS(=O)/C(Cl)=C(/Cl)C(=O)Nc2ccc(OC)nc2)cc1 (centres undefined) | 41% (active)
13 | COc1ccc(Cl)cc1NC(=O)CN1CCN(C(=O)N2CCOCC2)CC1 | 1.52%
14 | C=CCC1(CC=C)CCCN1C(=O)CC1C(=O)NCCN1Cc1ccccc1OC (centres undefined) | 7.02%
15 | CCc1ccc2nc(N(CCCN(C)C)C(=O)c3ccc4c(c3)OCCO4)sc2c1 | 16%
16 | Cc1ccc(S(=O)(=O)N(C)C)cc1NC(=O)c1ccc(-n2cncn2)c([N+](=O)[O-])c1 | -0.831%
17 | NS(=O)(=O)c1ccc(NC(=S)Nc2ccc(Br)c(Cl)c2)cc1 | 55.7% (active)
18 | CC(C)(C)n1c(=O)[nH]c2c(c1=O)CCC2 | -3.65%
19 | O=C(/C=C/c1ccc(Cl)c([N+](=O)[O-])c1)c1ccc(O)cc1 | 41.3% (active)
20 | NS(=O)(=O)c1ccc(N2C(=O)C3C4CC(C(Br)C4Br)C3C2=O)cc1 (centres undefined) | -7.31%
21 | Cc1[nH]c2ccccc2c1C(=O)COC(=O)c1c(-c2ccccc2)noc1C | 52.3% (active)
22 | COc1cccc(CNc2nc(C(F)(F)F)nc3ccccc23)c1 | 39.2%
23 | CCOC(=O)C1CCN(C(=O)c2ccccc2N(C)S(=O)(=O)c2ccccc2)CC1 | 25%
24 | CCN1C(=NCCc2cccnc2)N[C@@H](c2ccccc2)C(C(=O)OC)=C1C | 0.495%

Row | Compound | inhibition
25 | CCOC(=O)N1CCC(N(CCOC)C(=O)Nc2ccc(C)c(C)c2)CC1 | 26.7%
26 | Cc1ccc(NC(=O)CCC(=O)N2CCC(c3ccccc3)=N2)cc1S(=O)(=O)N1CCCCC1 | -15.3%
27 | S=C(NCc1ccco1)NCc1ccccc1Cl | 28.9%
28 | Cc1cccc(NC(=O)c2nc(S(=O)(=O)Cc3ccccc3)ncc2Cl)c1 | 23.9%
29 | O=C(Nc1cccc([N+](=O)[O-])c1)N1CCc2ccccc2C1 | 13.3%
30 | CC(C)c1ccc(NC2CCCN(C(=O)c3ccncc3)C2)cc1 (centres undefined) | 8.48%
31 | C(=N\N1CCN(c2ccccn2)CC1)/C1=C(N2CCOCC2)C(=C/c2ccccc2)/CC1 | 34.3%
32 | Cc1ccccc1CC1(CO)CCCN(Cc2ccc3c(c2)OCCO3)C1 (centres undefined) | 8.67%
33 | COc1ccccc1OCCC(=O)OCC(=O)NC(=O)NC(C)(C)C | 17.9%
34 | C=CC[C@@H](CC(=O)NCCO)C(=O)N[C@H](C)COC(=O)[C@@H](CC=C)CC(=O)OC(C)(C)C | -5.11%
35 | Cc1ccccc1NCC(=O)N/N=C\c1ccc([N+](=O)[O-])s1 | 53.3% (active)
36 | CSc1ccc(CN2C(=O)NC3(CCCCCC3)C2=O)cc1 | 23.7%
37 | O=S(=O)(NCc1ccc2c(c1)OCO2)c1cccc2nsnc12 | 1.8%
38 | CC(C)Cc1nnc(NC(=O)CN2C(=O)NC3(CCCCC3)C2=O)s1 | -6.92%
39 | CCCCOc1ccc(C(=O)NCC(=O)OCC(=O)N2CCN(S(=O)(=O)c3ccc(C)cc3C)CC2)cc1 | 15.7%
40 | CN(C)Cc1c(O)ccc2c(=O)c(-c3ccccc3Cl)coc12 | 1.49%
41 | O=C(NCCN1C(=O)S/C(=C\c2cccnc2)C1=O)c1cccc(OC(F)F)c1 | 40.4% (active)
42 | Fc1ccccc1-c1cc2cc3c(cc2cn1)OCO3 | -19.8%
43 | CN(C(=O)CSc1nnc(C2CC2)n1C)C1CCCc2ccccc21 (centres undefined) | -15.4%
44 | COc1ccc(CCNC(=O)c2cnc(Cl)c(Cl)c2)cc1 | 17.4%
45 | O=C(NC1CCCCC1)c1ccc(-c2ccc(Cl)cc2)o1 | 46.1% (active)
46 | C[C@H](CO)N1C[C@H](C)[C@@H](CN(C)S(=O)(=O)c2ccc(F)cc2)Oc2c(NC(=O)Nc3ccccc3)cccc2C1=O | -4.64%
47 | O=c1nc2s/c(=C\c3ccco3)c(=O)n2nc1Cc1ccccc1 | 63% (active)
48 | CC(C)Oc1ccc(CC(=O)NNC(=S)Nc2ccc(Br)cc2)cc1 | 17.7%

Row | Compound | inhibition
49 | O=C(c1cc(C(=O)N2CCN(c3ccc(F)cc3)CC2)cc([N+](=O)[O-])c1)N1CCN(c2ccc(F)cc2)CC1 | -17.5%
50 | O=C(c1cc(=O)c2ccccc2o1)N1CCN(c2ccccc2)CC1 | 5.8%
51 | CCCCNCc1ccc(SC)cc1 | -1.78%
52 | CCOC(=O)C(Cc1ccccc1)NC(=O)CCC(=O)c1ccc(OC)cc1 (centres undefined) | 23.1%
53 | Fc1ccccc1/C=C1\CCCC2=C1Nc1ncnn1C2c1ccccc1F (centres undefined) | 40.1% (active)
54 | COc1ccc(C(=O)OCC(=O)NCC2CCCO2)cc1[N+](=O)[O-] (centres undefined) | -1.22%
55 | O=C(CSc1ccc2nnc(-c3ccccc3)n2n1)N1CCCc2ccccc21 | -0.717%
56 | COCc1cc(=O)[nH]c(-c2ccc(C(F)(F)F)cc2)n1 | -4.56%
57 | O=C(Nc1nc(-c2ccco2)c(-c2ccco2)s1)c1ccco1 | 59.7% (active)
58 | CCCC(C)C(=O)NCc1ccncc1 (centres undefined) | 27.9%
59 | CN(C)CCN(C(=O)CN1C(=O)c2ccccc2C1=O)c1nc2cc3c(cc2s1)OCCO3 | -13.3%
60 | COc1ccc(C(=O)C2CCCN(C(=O)c3ccc(OC)o3)C2)c(C)c1 (centres undefined) | 20.5%
61 | CCc1nn(CCCC(=O)Nc2ccc(C)cc2C)c(=O)c2cc3occc3n12 | 41.6% (active)
62 | Cc1ccc(C(=O)N/C(=C/c2cccs2)C(=O)N2CCCCC2)cc1 | 19.1%
63 | Cc1cccc(CN2CCC(CNC(=O)Nc3ccc(F)c(Cl)c3)CC2)c1 | 41.3% (active)
64 | CCCCn1c(=S)[nH]c2cc(S(=O)(=O)N3CCCCC3)ccc21 | 19.1%
65 | Cc1ccc(C(=O)O)cc1S(=O)(=O)NCC1CCCO1 (centres undefined) | -1.57%
66 | S=c1ccc2ccccc2[nH]1 | 8.36%
67 | CN(C(=O)COc1nnc(-c2cccs2)c(-c2cccs2)n1)c1ccccc1 | 46.6% (active)
68 | Cc1cccn2c(=O)c3cc(C(=O)NC4CCCCC4)sc3nc12 | 19.7%
69 | COc1cccc(C(=O)Nc2cc3c(cc2Br)OCCCO3)c1 | 40.7% (active)
70 | CC(C)CN(C(=O)COC(=O)c1ccc(Cl)c(N)c1)c1c(N)n(Cc2ccccc2)c(=O)[nH]c1=O | 2.64%
71 | O=C(/C(=C/c1cccc(Cl)c1)c1nc2ccccc2[nH]1)c1ccccc1 | 43.5% (active)
72 | O=C(NN1CCOCC1)c1cccc(F)c1 | -9.56%

Row | Compound | inhibition
73 | C=CCn1c(SCc2c(C(=O)OC)sc(N)c2C(=O)OC)nnc1-c1ccc(Cl)cc1 | 15.3%
74 | Cc1cccc(NC(=O)c2ccc3ccccc3n2)n1 | 27.1%
75 | Cc1[nH]c2ccccc2c1/C=C(/C#N)C(=O)NC(C)C | 20.4%
76 | CCOc1ccccc1Oc1cn[nH]c1-c1ccc(OC)cc1O | -13%
77 | C[C@@H](NC(=O)OC(C)(C)C)c1nnc(S(=O)(=O)Cc2ccccc2)o1 | 45.1% (active)
78 | Cc1ccc(-c2ccc(/C=C(\C#N)C(N)=S)o2)c([N+](=O)[O-])c1 | 57.3% (active)
79 | O=C(CCCC(=O)N(CC(=O)NC1CCCC1)Cc1ccccc1Cl)Nc1ccccn1 | 14.9%
80 | CC(CCN1CCN=C1N(C)C)c1ccccc1 (centres undefined) | -14.7%
81 | O=C(CCNS(=O)(=O)c1ccc(Br)cc1)NCC1CCCO1 (centres undefined) | 1.09%
82 | Cn1cccc1C(=O)OCC(=O)NCCc1ccccc1 | -4.06%
83 | CC1=C(C(N)=O)C(c2ccc(F)cc2)n2nc(CCCO)nc2N1 (centres undefined) | 15.6%
84 | CCc1ccccc1NC1c2ccccc2C(=O)N1c1cccnc1 (centres undefined) | 36.7%
85 | CCOc1ccc(CCNC(=O)COC(=O)c2c(OC)cccc2OC)cc1OCC | 8.9%
86 | COc1ccc(CN(C)C(C)C(=O)NC2CCCc3ccccc32)cc1 (centres undefined) | 23.2%
87 | CCOC(=O)CSc1nc2c(c(=O)n(Cc3ccccc3Cl)c(=O)n2C)n1C | 47.6% (active)
88 | CC(C)(C)NC(=O)/C(=C/c1cccnc1)NC(=O)c1ccco1 | -15.4%
89 | CCOC(=O)c1c(-c2ccccc2)oc2ccc(OCC(N)=O)cc12 | 18.7%
90 | COc1ccc(-c2cc(C)nc3nc(N)nn23)cc1 | 10.4%
91 | Cc1c(C(=O)Nc2cccc(Cl)c2)cn2c(nc3ccccc32)c1C#N | 10.2%
92 | NC(=O)NC(CC(=O)NNC(=O)c1ccccn1)c1ccc(Cl)cc1 (centres undefined) | 8.52%
93 | COC(=O)NC1(C(F)(F)F)NC(=O)N(C2CCCCC2)C1=O (centres undefined) | -0.477%
94 | COc1ccc(/C=C2\SC(=O)N(CCC(=O)NC3CCS(=O)(=O)C3)C2=O)cc1 (centres undefined) | -0.597%
